Results taken from PubChem BioAssay.
Where “and” joins values, the source holds several entries; their conditions need not be identical. Identical values can stand only once. For part of these data: Entries with a potency or affinity are not part of this list. Calls of active or inactive are those of the source. Unless noted, no rule for the calls is given here.

How the values were obtained:
[1] = compounds altering circadian rhythm period length – cell-based, LOPAC library, luminescence reporter (AID 2774); details: circadian reporter cells, at 7 µM, actives lie on both sides;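 also: values are relative to mean of DMSO wells on each plate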
[2] = system: Hepatitis C virus NS3 helicase; assay: blockers of NS3h binding to ssDNA – biochemical, fluorescence polarization, LOPAC1280 library, primary screen (AID 687035; in the data active = inhibition above about 37%); details: Purified HCV NS3 helicase, Cy5-dT15 ssDNA binding fluorescence polarization; stronger effect = higher value; concentration not given here
[3] = compounds altering Cy5-DNA-NS3h complex signal – biochemical, LOPAC1280, artefact control for HCV NS3 helicase inhibitor project (AID 687037); details: Cy5-DNA-NS3h complex fluorescence interference counterscreen
[4] = system: Aerobactin synthetase IucA (Klebsiella pneumoniae); assay: inhibition of K. pneumoniae IucA enzyme – biochemical, Tocris library, absorbance (AID 1345561); details: purified IucA enzyme assay, absorbance (OD) read-out; stronger effect = lower value;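 tested at 8 µM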;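 also: 100% = enzyme without compound and 0% = no enzyme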
[5] = system: Aerobactin synthetase IucA (Klebsiella pneumoniae, hypervirulent); assay: biochemical IucA inhibition screen of LOPAC library by absorbance (AID 1346212); details: IucA enzyme assay, absorbance (OD) readout; stronger effect = lower value;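 tested at 8 µM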;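 also: 100% = no compound wells and 0% = no enzyme wells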
[6] = viability loss with induced miR-34 in A549 – imaging, A549 dox-inducible miR-34, nuclei and caspase counts, primary screen (AID 1347080;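 active = compounds whose cell count with miR-34 switched on is under 0.7 times the count with it off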); details: A549 miR-34 inducible, Hoechst nuclei count, 48 h
[7] = blockers of cellular phospholipid synthesis – cell-based, LOPAC library, screen 4, primary screen (AID 1347384); details: animal cells, phospholipid biosynthesis inhibition screen; at 10 µM
[8] = galactose survival enhancers in mitochondrial complex I cybrids – cell-based, galactose medium, ATP luminescence, primary screen (AID 1645843;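 active = z-score of at least 1.8 in each of two replicates, scored against plate mean and spread of sample wells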;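 also: positive z means more ATP and so rescue of galactose-driven cybrid death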); details: complex I mutant cybrid cells, 72 h, stronger effect = higher value
[9] = P. berghei load reduction in hepatocytes – cell-based, HepG2, luciferase luminescence, HepG2 viability, primary screen (AID 624349; in the data active = parasite load remaining mostly below about 12%, no sharp cut-off; inactive = mostly above about 10%;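 also: 100% = mean of DMSO negative control wells on the same plate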); details: P. berghei liver stage in HepG2, luciferase luminescence, concentration not given here; parasite load remaining: stronger effect = lower value; viability: measured here: HepG2 viability without parasites
[10] = EMT-state selective cytotoxicity in co-culture – imaging, PC-3E GFP, TEM4-18 mCherry, primary screen (AID 1345086;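 active = compounds killing one labelled cell type while sparing the other, by normalised counts and ratio limits, not self-fluorescent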;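 as to all read-outs here: cells exposed to compound for 72 h before imaging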;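 as to red/green cell ratio (normalised): normalised mesenchymal count divided by normalised epithelial count so high means epithelial killing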); details: PC-3E GFP / TEM4-18 mCherry co-culture, imaging cell counts, at 1 µM; for red/green cell ratio (normalised): actives lie on both sides
[11] = blockers of polyQ-driven CASP3 activation – cell-based (AID 1583); details: polyglutamine-induced caspase-3 activation, cell assay; stronger effect = higher value;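 tested at 10 µM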
[12] = yeast 75Q aggregation reduction – 75Q-TubU reporter (AID 1593); details: Yeast 75Q polyglutamine aggregation reporter
[13] = restoration of touch response, mutant HTT neurons – whole organism, C. elegans mechanosensory neurons, N-terminal huntingtin (AID 1599); details: C. elegans polyQ-huntingtin mechanosensory neurons, stronger effect = higher value
[14] = blockers of cytochrome c efflux from mitochondria – biochemical, purified mitochondria (AID 1603); details: stronger effect = lower value;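 also: mouse liver mitochondria challenged with calcium chloride; signal normalized to the plate average as 100%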
[15] = polyglutamine aggregate formation blockers (AID 1604); details: polyglutamine-induced protein aggregation inhibition assay; stronger effect = higher value; tested at 2.5 µM
[16] = glutamate transport activators, MN-1 cells, MN-1 cell line (AID 1612); details: MN-1 motor neuron cells, stronger effect = higher value;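 also: tested at 1 µM final; 0% = mean of DMSO vehicle wells on each plate; positive means more glutamate uptake than control and negative means less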
[17] = 75Q-TubH aggregate inhibition, S. cerevisiae, yeast (AID 1616); details: S. cerevisiae 75Q-TubH polyglutamine aggregation suppression; stronger effect = higher value
[18] = MELAS cybrid and Rieske KO viability enhancers – cell-based, MELAS cybrids, Rieske KO mouse fibroblasts, CellTiter-Glo, primary screen (AID 1508586;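 active = mean z-score across replicates of 1.96 or higher in either the MELAS or the Rieske mutant cell line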;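 also: z relative to plate mean and SD of compound and empty wells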); details: low glucose
[19] = molecular target: Mitogen-activated protein kinase 7 (Homo sapiens) (UniProt Q13164); assay: Gal4-ERK5 driven luciferase induction – cell-based, HTS, primary screen (AID 1508626;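 active = luciferase signal above three times the same-plate solvent-only control wells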;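 also: luciferase driven by Gal4-ERK5 fusion binding five Gal4 sites before minimal TATA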); details: HeLa Gal4-ERK5 transactivation, 18 h, at 5 µM, stronger effect = higher value
[20] = measured here: relative caspase fold change +Dox/-Dox
[21] = measured here: total cells with miR-34 induction, stronger effect = lower value
[22] = measured here: total cells without miR-34 induction
[23] = measured here: epithelial PC-3E GFP cell survival
[24] = measured here: mesenchymal TEM4-18 mCherry cell survival

Sequence of Mitogen-activated protein kinase 7 (Homo sapiens) (Q13164 whole entry, looked up, the tested form may be a part): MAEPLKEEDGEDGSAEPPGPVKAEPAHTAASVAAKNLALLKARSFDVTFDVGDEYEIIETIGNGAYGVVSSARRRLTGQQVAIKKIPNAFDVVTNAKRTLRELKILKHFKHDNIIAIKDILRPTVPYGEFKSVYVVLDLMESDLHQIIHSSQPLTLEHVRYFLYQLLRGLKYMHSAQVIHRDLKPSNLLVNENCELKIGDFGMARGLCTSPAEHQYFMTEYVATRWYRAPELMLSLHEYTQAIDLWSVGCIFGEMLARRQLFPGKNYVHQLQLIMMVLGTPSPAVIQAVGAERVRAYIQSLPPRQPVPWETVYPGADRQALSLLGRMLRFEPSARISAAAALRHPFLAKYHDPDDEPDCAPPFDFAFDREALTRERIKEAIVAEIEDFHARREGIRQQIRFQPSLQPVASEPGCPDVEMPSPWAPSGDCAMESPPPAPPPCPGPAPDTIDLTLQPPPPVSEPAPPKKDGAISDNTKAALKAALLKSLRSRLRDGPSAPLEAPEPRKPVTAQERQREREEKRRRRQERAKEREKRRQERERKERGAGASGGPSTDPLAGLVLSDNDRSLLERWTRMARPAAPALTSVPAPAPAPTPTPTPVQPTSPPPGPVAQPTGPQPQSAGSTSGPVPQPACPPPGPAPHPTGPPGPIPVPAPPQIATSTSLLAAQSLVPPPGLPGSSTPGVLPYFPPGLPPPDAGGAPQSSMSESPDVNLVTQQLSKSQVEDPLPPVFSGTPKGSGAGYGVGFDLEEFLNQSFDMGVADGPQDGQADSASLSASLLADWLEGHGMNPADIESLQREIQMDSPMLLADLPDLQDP

In the case of c1ccc(CCCN2CCN(CCOC(c3ccccc3)c3ccccc3)CC2)cc1, the period change [1] was -0.025 h (inactive), the inhibition [2] was 0% (inactive) and the fluorescence ratio (interference) [3] was 1 (inactive). For the same compound, the remaining activity [4] was 117% (inactive), the remaining activity [5] was 104% (inactive) and the fold change ([6]; stronger effect = lower value) was 1.21 (inactive) and 0.966 (inactive). The fold change [6, 20] was 1.16 and 0.645, the cell count [6, 21] was 3120 and 2750 and the cell count [6, 22] was 2580 and 2850. The outcome [7] was “inactive” and the z-score [8] was -1.04 (inactive) and -1.21 (inactive).

With O=C(O)CCCO the parasite load remaining [9] was 64.2% (inactive), the viability [9] was 92.7% and the red/green cell ratio (normalised) [10] was 1 (inactive). For the same compound, the normalised cell number [10, 23] was 0.91, the normalised cell number [10, 24] was 0.91 and the fold change ([6]; stronger effect = lower value) was 0.926 (inactive). The fold change [6, 20] was 0.797, the cell count [6, 21] was 11100 and the cell count [6, 22] was 11900.

In the case of C/C(O)=C(\C#N)C(=O)Nc1cc(Br)ccc1Br, the period change [1] was 0.265 h (inactive), the inhibition [2] was 1% (inactive) and the fluorescence ratio (interference) [3] was 1 (inactive). For the same compound, the remaining activity [4] was 116% (inactive), the remaining activity [5] was 112% (inactive) and the fold change ([6]; stronger effect = lower value) was 1.11 (inactive) and 0.867 (inactive). The fold change [6, 20] was 0.986 and 2.29, the cell count [6, 21] was 5190 and 8220 and the cell count [6, 22] was 4660 and 9480. The z-score [8] was 2.97 (active).

For CC(N)Cc1c[nH]c2ccc(O)cc12 (stereo not given), the period change [1] was -0.08 h (inactive), the inhibition [2] was -7% (inactive) and the fluorescence ratio (interference) [3] was 0.9 (inactive). For the same compound, the remaining activity [4] was 105% (inactive), the remaining activity [5] was 122% (inactive) and the fold change ([6]; stronger effect = lower value) was 1.02 (inactive) and 0.98 (inactive). For the same compound, the fold change [6, 20] was 1.63 and 0.84, the cell count [6, 21] was 11100 and 9190 and the cell count [6, 22] was 10900 and 9370. For the same compound, the outcome [7] was “inactive” and the z-score [8] was 0.365 (inactive) and 0.08 (inactive).

In the case of C#C[C@@H]1CC2C3CCC4=C[C@@H](OC(C)=O)CCC4C3CC[C@]2(C)[C@H]1OC(C)=O (stereo not given in full), the parasite load remaining [9] was 19.4% (inactive), the viability [9] was 101% and the red/green cell ratio (normalised) [10] was 0.9 (inactive). The normalised cell number [10, 23] was 1.25, the normalised cell number [10, 24] was 1.12 and the fold change ([6]; stronger effect = lower value) was 0.854 (inactive). The fold change [6, 20] was 3.71, the cell count [6, 21] was 11300 and the cell count [6, 22] was 13200.

With O=C1C2CCN(CC2)C1(CO)CO the remaining activity [4] was 120% (inactive), the fold change ([6]; stronger effect = lower value) was 1.16 (inactive) and 0.936 (inactive) and 0.92 (inactive) and the fold change [6, 20] was 1.5 and 1.74 and 0.604. The cell count [6, 21] was 4350 and 5660 and 9650, the cell count [6, 22] was 3770 and 6050 and 10500 and the z-score [8] was -0.76 (inactive).

Work on CN1CCc2cc3c(cc2[C@H]1[C@@H]1OC(=O)c2c1ccc1c2OCO1)OCO3 yielded an inhibition [11] of -6.49%, a score [12] of 1.32 and a rescue above control [13] of 3.46. For the same compound, the cytochrome c release ratio [14] was 0.82, the inhibition of aggregation [15] was 59.1% and the glutamate uptake change [16] was 4.35%. For the same compound, the aggregation suppression score [17] was 0.931, the period change [1] was 0.03 h (inactive) and the parasite load remaining [9] was 65% (inactive) and 87.6% (inactive). For the same compound, the viability [9] was 109% and 77.4%, the remaining activity [4] was 114% (inactive) and the fold change ([6]; stronger effect = lower value) was 0.865 (inactive) and 0.821 (inactive) and 0.983 (inactive). The fold change [6, 20] was 1.2 and 0.761 and 1.26, the cell count [6, 21] was 9130 and 8360 and 9120 and the cell count [6, 22] was 10600 and 10200 and 9280. The z-score ([18]; MELAS cybrid survival, CellTiter-Glo 48 h, stronger effect = higher value) was -0.206 (inactive), the z-score ([18]; Rieske KO mouse fibroblast survival, CellTiter-Glo 72 h) was -0.158 and the luciferase signal [19] was 44 AU (inactive). The z-score [8] was 0.335 (inactive).
